Screens from PubChem BioAssay.
TR SRC2 fluor cs: counter-screen for TRb-SRC2 inhibitors: fluorescence interference; TRb/SRC2 Texas Red total fluorescence interference; 0.29% of 280,000 active; AID 1479; Potency, µM (series often up to 106 µM); active means well fitted curve in either direction with a large enough effect; inconclusive means small, poorly fitted or top-dose-only effect
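Human TRβ ligand-binding domain (0.6 uM) and Texas Red SRC2 peptide (20 nM) in Tris buffer with 1 uM T3 and 5% DMSO were incubated with pinned compound for 5 hr at ambient temperature. Total fluorescence was computed as S + 2P (555/632 nm).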
KDM4E inh: blocks human JMJD2E demethylase activity. AID 2147. Potency, µM (highest dose often 57.1 µM), hits mostly inhibitors. B2RXH2. 1.6% of 230,000 active. JMJD2E catalytic domain, FDH-coupled NADH fluorescence (FDH is formaldehyde dehydrogenase); further: nearly all actives have a fitted effect of over 50% in size
Tau fibril FP: blocks human tau fibril formation measured by polarization; P10636; K18 P301L tau heparin fibrillization, Alexa594 FP, 6 h; Potency, µM (highest dose often 57.7 µM), hits mostly inhibitors; 0.39% of 280,000 active; AID 1468; further: nearly all actives have a fitted effect of over 55% in size
Target sequence (P10636 561-689 P618L limits assumed): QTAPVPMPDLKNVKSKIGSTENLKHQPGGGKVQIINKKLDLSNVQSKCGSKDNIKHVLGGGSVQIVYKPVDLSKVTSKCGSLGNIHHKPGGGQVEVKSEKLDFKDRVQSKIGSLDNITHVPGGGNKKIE
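K18 P301L tau (15 uM unlabeled/0.24 uM Alexa 594-labeled, final) + compound + heparin 20 uM final; 100 mM NaOAc pH 7; 6 hr 37 C; ThT 30 uM final added, 1 hr RT; FP ex 555/em 632 nm.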
TRb SRC2 PPI: disrupts binding of human TR beta to SRC2; 0.065% of 280,000 active; AID 1469; P10828; TRbeta-SRC2 peptide binding, fluorescence polarization; receptor liganded with 1 µM T3; Potency, µM (top dose mostly 106 µM), hits mostly inhibitors; further: nearly all actives have a fitted effect of over 50% in size
Target sequence (P10828 whole entry, looked up): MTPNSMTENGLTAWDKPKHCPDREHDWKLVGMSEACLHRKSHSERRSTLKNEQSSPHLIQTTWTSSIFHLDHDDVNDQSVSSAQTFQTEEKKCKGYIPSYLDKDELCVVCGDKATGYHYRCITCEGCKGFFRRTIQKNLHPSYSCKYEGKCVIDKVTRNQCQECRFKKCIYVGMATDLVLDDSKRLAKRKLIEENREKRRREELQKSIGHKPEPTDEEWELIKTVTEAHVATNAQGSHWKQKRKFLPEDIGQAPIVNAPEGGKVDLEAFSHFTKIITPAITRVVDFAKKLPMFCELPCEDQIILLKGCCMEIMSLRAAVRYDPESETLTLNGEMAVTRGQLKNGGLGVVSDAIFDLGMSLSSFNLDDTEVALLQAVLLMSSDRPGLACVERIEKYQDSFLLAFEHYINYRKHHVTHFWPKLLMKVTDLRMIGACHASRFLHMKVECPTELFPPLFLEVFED
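Fluorescence polarization of 20 nM Texas Red SRC2 peptide (20-aa NR interaction domain) bound to 0.6 uM human TRb ligand-binding domain, with 1 uM T3, after 5 hr at ambient temperature; inhibition seen as decreased polarization.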
Tau fibril ThT: inhibitors of human tau fibril formation, thioflavin T binding; P10636; AID 1460; Potency, µM (top dose mostly 57.4 µM), most hits filed as inhibitors; 2.1% of 270,000 active; recombinant tau K18 P301L, heparin-induced fibrillization, ThT fluorescence; further: nearly all actives have a fitted effect of over 55% in size
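K18 P301L tau (15 uM + 0.24 uM Alexa 594-tagged), heparin 20 uM, NaOAc pH 7, 6 h 37 C; ThT 30 uM, 1 h RT, ex 450/em 510 nm.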
Tau fluor cs: counter-screen for tau fibril formation inhibitors; Potency, µM (series often up to 57.7 µM); 0.93% of 280,000 active; AID 1463; tau K18 P301L Alexa594 fluorescence, heparin fibrillization; further: nearly all actives have a fitted effect of over 55% in size
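Human tau K18 P301L (15 uM unlabeled, 0.24 uM Alexa 594-labeled) in 100 mM sodium acetate pH 7 with 20 uM heparin, 6 hr at 37 C. ThT 30 uM added, 1 hr ambient; Alexa 594 FP and total fluorescence read at 555/632 nm.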
Large screens that a line does not name were inactive; [ ] = remark or other dose. This is a sample that favours compounds with a hit; in the whole collection about 3.5% have one here. Unless noted, the call rests on the fitted dose curve; in most records, active means well fitted curve in the direction sought with a large enough effect; inconclusive means small, poorly fitted or top-dose-only effect, or another doubt; inactive means no such curve, though single readings can be large; an effect the other way counts as inactive or inconclusive.

CN(C)c1ccc(N=Nc2ccccc2C(=O)OCC(=O)NC2CCCC2)cc1	Tau fibril ThT 6.3µM, Tau fluor cs inconclusive
COc1ccccc1NC(=O)CCC(=O)N(Cc1ccc(OC)c(OC)c1)c1nccs1	none
O=C(CSc1nnc(NCc2ccccc2)s1)N1CCOCC1	none
N=C1Sc2ccccc2C2=NCCCN12	KDM4E inh inconclusive, Tau fibril FP 14µM, Tau fibril ThT 7.1µM
O=c1cc2c(=O)oc3cc(O)c(O)oc3c2c(O)c1O	KDM4E inh 3.98µM, Tau fibril FP inconclusive, Tau fibril ThT 4.47µM
C=C(C)COc1ccc(-c2[nH]ncc2Oc2ccccc2OCC)c(O)c1	Tau fibril FP inconclusive, Tau fibril ThT inconclusive, Tau fluor cs 3.98µM[quencher]
C/C(=N/Nc1nc(-c2ccccc2F)nc2ccccc12)c1ccccc1O	Tau fibril ThT 10µM, Tau fluor cs inconclusive
Cc1ccc(NC(=O)c2ccc(NCC3CCCO3)c([N+](=O)[O-])c2)cc1Cl (configuration not stated)	KDM4E inh inconclusive, Tau fibril ThT inconclusive
CCSc1ncc(/C=N/Nc2ccc(Cl)cc2)n1C	KDM4E inh 18µM, Tau fibril ThT 7.9µM, Tau fluor cs 6.3µM[quencher]
O=C(CCN1CCOCC1)N/N=C/c1cc(Br)cc(Br)c1O	KDM4E inh 28.2µM, Tau fibril ThT inconclusive
O=C(Nc1ccon1)c1ccc(N2CCCCC2)c([N+](=O)[O-])c1	Tau fibril ThT inconclusive
COc1ccc(/C=N/NC(=O)c2ccc3ccccc3c2)cc1OS(=O)(=O)c1ccc(NC(C)=O)cc1	KDM4E inh inconclusive, Tau fibril FP 13µM, Tau fluor cs inconclusive
CCCN1/C(=C2/SC(=S)N(CC)C2=O)C=Cc2ccccc21	Tau fibril ThT inconclusive, Tau fluor cs inconclusive
CCCC(=O)N1CCN(c2ccc(NC(=S)NC(=O)c3cccc(C)c3)cc2)CC1	Tau fibril ThT 8.9µM, Tau fluor cs inconclusive
Oc1[nH]c2ccccc2c1N=Nc1ccccc1	Tau fibril ThT inconclusive, Tau fluor cs inconclusive
COC(=O)c1ccc(OCCOc2ccccc2)cc1	Tau fibril ThT inconclusive
COc1ccc(NC(=O)Nc2cccc(OCc3cc(=O)n4cccc(C)c4n3)c2)c(OC)c1	Tau fibril FP inconclusive, Tau fibril ThT inconclusive, Tau fluor cs 7.08µM[quencher] (no result: KDM4E inh)
Cc1ccc(CNC(=O)C2CC(c3cc(C(F)(F)F)cc(C(F)(F)F)c3)=NO2)o1 (configuration not stated)	none
Nc1nn2c(-c3ccccc3)cc(=O)[nH]c2c1N=Nc1ccc(Br)cc1	Tau fibril ThT 2.24µM
O=C(c1cnn(-c2ccc(F)cc2)c1-n1cccc1)N1CCN(c2cccc(Cl)c2)CC1	none (no result: KDM4E inh)
CC(C)CNc1cc(NC2CCCCC2)c2c3c(onc13)-c1ccccc1C2=O	Tau fibril ThT inconclusive, Tau fluor cs inconclusive (no result: KDM4E inh)
Cc1cc(/C=N/NC(=O)C(=O)NCc2ccccn2)c(C)n1-c1cccc(Br)c1	none
CCOC(=O)N1CCN(c2ccc([N+](=O)[O-])cc2)CC1	Tau fibril ThT 3.98µM
COc1ccc2nc(NC(=O)c3nc(S(=O)(=O)Cc4ccccc4F)ncc3Cl)sc2c1	Tau fibril ThT 7.08µM, Tau fluor cs inconclusive (no result: KDM4E inh)
Cc1cc(C(=O)N/N=C/c2cc(Br)cc([N+](=O)[O-])c2O)c2ccccc2n1	KDM4E inh 6.31µM, Tau fibril FP inconclusive, Tau fibril ThT 7.94µM, Tau fluor cs inconclusive
CCSC1(SCC)N=C(N)C2(C#N)C(c3ccc(F)cc3)C12C#N (configuration not stated)	Tau fibril ThT inconclusive
Cc1nc(C)c(C(=O)N/N=C/c2ccco2)s1	none
CCOC(=O)Cc1ccc(NC(=O)Nc2ccccc2OCc2cc(=O)n3ccccc3n2)cc1	none (no result: KDM4E inh)
COc1ccc(-c2nc3c(c(SCC(=O)N4CCCCC4)n2)Cc2cc(C)ccc2O3)cc1	none (no result: KDM4E inh)
O=C1c2ccccc2C(=O)C1c1ccc(Cl)cc1	none (no result: KDM4E inh, Tau fibril FP, Tau fibril ThT, Tau fluor cs)
CC1=CC(=O)C(C(C)C)=C/C1=N/OS(=O)(=O)c1ccccc1	Tau fibril FP inconclusive, Tau fibril ThT 14µM, Tau fluor cs inconclusive
Oc1[nH]c2ccccc2c1N=Nc1ccc(F)cc1	Tau fibril ThT 2µM
Oc1ccc2ccccc2c1C=NCc1ccccc1	KDM4E inh inconclusive, Tau fibril FP inconclusive, TRb SRC2 PPI inconclusive, Tau fibril ThT inconclusive, Tau fluor cs inconclusive
S=c1[nH]nc(Nc2cccc3ccccc23)s1	KDM4E inh 25.1µM, Tau fibril ThT inconclusive, Tau fluor cs inconclusive
Cc1ccc(C)n1Cc1ccc(C(=O)O)cc1	TR SRC2 fluor cs inconclusive, KDM4E inh 4.47µM, Tau fibril FP inconclusive, Tau fibril ThT inconclusive
CN(CCNC(=O)CCNC(=O)Cn1ccc2ccccc2c1=O)Cc1ccccc1	Tau fibril FP 22µM, Tau fluor cs 16µM[quencher]
COc1cc2c(cc1OC)C(=O)N(C)CC2	none
COc1ccc2sc(/C=C/c3ccccc3O)[n+](C)c2c1	TR SRC2 fluor cs inconclusive, TRb SRC2 PPI inconclusive, Tau fibril ThT inconclusive, Tau fluor cs 16µM[fluorescent]
O=c1/c(=C/c2ccco2)sc2nc(-c3ccccc3Br)nn12	TR SRC2 fluor cs inconclusive, KDM4E inh 25µM, Tau fibril FP inconclusive, Tau fibril ThT inconclusive
CC(=O)n1cc([C@@H]2C=C(C(=O)NCc3ccccc3)O[C@H](OCCCCO)C2)c2ccccc21	KDM4E inh 15.8µM, Tau fibril ThT inconclusive
COc1ccc(/C=C/C(=O)Nc2ccc3nc(N4CCC(C)CC4)cc(C)c3c2)cc1	Tau fibril ThT inconclusive, Tau fluor cs 3.98µM[quencher] (no result: KDM4E inh)
CCOC(=O)C1(Cc2cccc(OC)c2)CCN(C2CCOCC2)CC1	Tau fibril ThT 12.6µM
O=C(Cc1ccc(Cl)cc1)NNS(=O)(=O)c1ccc([N+](=O)[O-])cc1	none
O=C(O)c1ccc(NS(=O)(=O)c2ccc3c(c2)C2C=CCC2C(c2ccccc2F)N3)cc1 (configuration not stated)	Tau fibril FP inconclusive, Tau fibril ThT 31.6µM, Tau fluor cs inconclusive
COc1cc(/C=C(\C#N)c2nc3ccccc3o2)ccc1O	Tau fibril FP inconclusive, Tau fibril ThT 7.9µM, Tau fluor cs inconclusive
CCOC(=O)CSc1nc(N)c(C#N)c(-c2ccc(OCC)cc2)c1C#N	KDM4E inh inconclusive
